According to PubChem BioAssay (NCI):
This is part of a sample that, as a whole, favours compounds with a hit. Of some 83,000 tested, about 20% had one in any assay.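 A percent growth of 40 corresponds to 60% growth inhibition; 0 means no net growth; -100 means all cells died. Active threshold: below 10.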 Values without a mark were called inactive. The source made the active and inactive calls.

What was measured:
Assay in all cases: NCI-60 one-dose screen, 48 h (100 = growth as untreated, 0 = no growth, -100 = all killed)
Details in all cases: 10 µM unless noted
SK-MEL-2 melanoma = system: SK-MEL-2 melanoma
EKVX NSCLC = system: EKVX NSCLC
SN12C renal = system: SN12C renal
UO-31 renal = system: UO-31 renal
TK-10 renal = system: TK-10 renal
ACHN renal = system: ACHN renal
CAKI-1 renal = system: CAKI-1 renal
A498 renal = system: A498 renal
CCRF-CEM leukemia = system: CCRF-CEM leukemia
MOLT-4 leukemia = system: MOLT-4 leukemia
SR leukemia = system: SR leukemia
RPMI-8226 leukemia = system: RPMI-8226 leukemia
OVCAR-8 ovarian = system: OVCAR-8 ovarian
OVCAR-5 ovarian = system: OVCAR-5 ovarian
OVCAR-4 ovarian = system: OVCAR-4 ovarian
SK-OV-3 ovarian = system: SK-OV-3 ovarian
IGROV1 ovarian = system: IGROV1 ovarian
OVCAR-3 ovarian = system: OVCAR-3 ovarian
HS 578T breast = system: HS 578T breast
NCI/ADR-RES ovarian = system: NCI/ADR-RES ovarian

| SMILES | growth (SK-MEL-2 melanoma) | growth (EKVX NSCLC) | growth (SN12C renal) | growth (UO-31 renal) | growth (TK-10 renal) | growth (ACHN renal) | growth (CAKI-1 renal) | growth (A498 renal) | growth (CCRF-CEM leukemia) | growth (MOLT-4 leukemia) | growth (SR leukemia) | growth (RPMI-8226 leukemia) | growth (OVCAR-8 ovarian) | growth (OVCAR-5 ovarian) | growth (OVCAR-4 ovarian) | growth (SK-OV-3 ovarian) | growth (IGROV1 ovarian) | growth (OVCAR-3 ovarian) | growth (HS 578T breast) | growth (NCI/ADR-RES ovarian) |
| --- | --- | --- | --- | --- | --- | --- | --- | --- | --- | --- | --- | --- | --- | --- | --- | --- | --- | --- | --- | --- |
| COc1ccc(/C=C/C(=O)c2ccc(Nc3ncnc4ccccc34)cc2)cc1OC | 124% | 78.3% | 88.5% | 71.2% | 98.8% | 88.8% | 75.6% | 77.6% | 49.7% | 48.2% | 16.7% | -11.4% (active) | 65% | 103% | 85.5% | 102% | 76.3% | 74.9% | 110% | 78.1% |
| Clc1nc(Cl)c2ncn(CCOCCn3cnc4c(Cl)nc(Cl)nc43)c2n1 | -76.8% (active) | -91.1% (active) | -83.6% (active) | -95.4% (active) | -86% (active) | -89.1% (active) | -94.6% (active) | -92.4% (active) | -45.2% (active) | -68.9% (active) | -75.9% (active) | -52.8% (active) | -83.2% (active) | -85% (active) | -86.1% (active) | -98.3% (active) | -95.6% (active) | -97.4% (active) | -42.5% (active) | -56% (active) |
| CC1(C)[C@H](O)CC[C@]2(C)[C@@H]1CC[C@@]13C[C@@H](CC[C@H]12)[C@@](O)(CO)C3 | 106% | 104% | 103% | 93.6% | 108% | 106% | 97.8% | 96.9% | 106% | 108% | 103% | 108% | 110% | 106% | 117% | 109% | 113% | 112% | 97.9% | 106% |
| CCCCCCCCCCCCCCCC(=O)OC[C@@]1(O)C[C@@]23CC[C@@H]4C(C)(C)CCC[C@@]4(C)[C@@H]2CC[C@H]1C3 | 105% | 109% | 93.6% | 84.7% | 100% | 106% | 74.2% | 97.7% | 43.2% | 57.3% | 22.9% | 81.9% | 92.3% | 108% | 97.7% | 113% | 107% | 103% | 98.9% | 102% |
| Brc1ccc(C2CC(c3cccc(Nc4ccncc4)c3)=NN2c2ccccc2)cc1 (stereo not given) | 102% | 95.7% | 81.2% | 74.6% | 94.4% | 91.3% | 81.1% | 80.2% | 63.2% | 47.3% | 4.53% (active) | 50.5% | 77.6% | 89.3% | 70.3% | 84.4% | 58.3% | 80% | 90.9% | 79.2% |
| CS(=O)(=O)c1ccc(-c2cc3c(oc2=O)-c2ccccc2OC3O)cc1 (stereo not given) | 99.2% | 98.4% | 104% | 74% | 99.9% | 98.6% | 75.4% | 87.7% | 58.9% | 86.3% | 103% | 90.6% | 95.9% | 98.2% | 94% | 92.8% | 102% | 88.2% | 88.5% | 105% |
| CN1CCN(c2cnc(C(=O)Nc3cc(F)cc4cccnc34)cn2)CC1 | 94.8% | 45.5% | 62.2% | 43% | 69.3% | 26.5% | 57.3% | 75.7% | 35.6% | 23.5% | 24.5% | 49.2% | 63.8% | 62.7% | 8.94% (active) | 96.9% | 8.45% (active) | 9.25% (active) | 69.2% | 56.5% |
| O=S(=O)(NCCNc1nccc(-c2c(-c3cccc(F)c3)nc3occn23)n1)c1cccc2ccccc12 | 58.3% | 48.5% | 47.6% | 15.9% | 47.1% | 40.5% | 25% | 37.7% | 43.8% | 26.3% | 41.6% | 21.7% | 58.4% | 116% | 47.8% | 69% | 35.4% | 71.7% | 64.9% | 48.8% |
| O=C(NCCN1CCOCC1)OCc1nc2nc(Cl)nc(N3CCOCC3)c2[nH]1 | 18.9% | 95.2% | 29.2% | 39.6% | 71% | 33.1% | 25.2% | -8.24% (active) | 5.93% (active) | 19% | -0.969% (active) | 8.39% (active) | 7.4% (active) | 93.3% | 45.7% | 30.7% | 17.6% | -2.86% (active) | 14.3% | 6.61% (active) |
| CC1=CC[C@@H]2CC[C@]3(C)[C@H](CC[C@@H]4[C@@]5(C)CCCNC(C)(C)[C@@H]5CC[C@]43C)[C@H]2[C@@H]1C | 94.6% | 84.5% | 48.3% | 55.7% | 80.5% | 8.91% (active) | 30.4% | 60.2% | 5.21% (active) | -8.43% (active) | 5.05% (active) | -32.8% (active) | -87.3% (active) | 41.1% | -41% (active) | 103% | 40.5% | -28.9% (active) | 92.9% | -45.1% (active) |
| COc1ccc(C(=O)c2cc3c(N)c(C(=O)Nc4cccc(Br)c4C)sc3nc2C)cc1 | 17.6% | 38.3% | 19.2% | 21% | 54.3% | 24% | 15.2% | -13.2% (active) | 9.3% (active) | 10.2% | -21.4% (active) | 8.87% (active) | 1.15% (active) | 40.6% | 37.4% | 23.2% | 24.3% | -20.1% (active) | 12.4% | 0.768% (active) |
| C/C(=C(/c1ccccc1)c1ccc(OCC(O)CN2CCOCC2)cc1)c1ccccc1 (stereo not given) | 98.9% | 96.6% | 88.3% | 73.7% | 94.3% | 98.8% | 80.1% | 91.6% | 80.4% | 61.5% | 47.2% | 75% | 88.5% | 87.2% | 89.3% | 91.3% | 96.2% | 90.4% | 90.8% | 93.2% |
| COc1c(Cl)cc(Cl)c2ccc(C=C3C(=O)N(C)C(=O)N(C)C3=O)nc12 | 107% | 101% | 99.3% | 96% | 102% | 106% | 95.3% | 96.8% | 99.8% | 99.5% | 93.2% | 102% | 111% | 111% | 104% | 101% | 114% | 104% | 104% | 106% |
| Fc1ccc(C2CC(c3cccc(Nc4ccncc4)c3)=NN2c2ccc(Cl)cc2)cc1 (stereo not given) | 101% | 84.7% | 68.5% | 52.9% | 84.6% | 75.6% | 43.6% | 78% | 42.6% | 24% | 4.4% (active) | 28% | 22.6% | 88.8% | 60.7% | 80.9% | 44.3% | 67.8% | 79.9% | 66.8% |
| FC(F)(F)Oc1cccc(-c2cc(NCCCCCCNc3cc(-c4cccc(OC(F)(F)F)c4)nc4ccc(N5CCCC5)cc34)c3cc(N4CCCC4)ccc3n2)c1 | 2.93% (active) | -54.4% (active) | -81.4% (active) | 35% | -89.7% (active) | -15.6% (active) | 5.91% (active) | 21.8% | -32.1% (active) | -35.6% (active) | -40.7% (active) | -34.3% (active) | -50.2% (active) | -29.4% (active) | -72.7% (active) | 89.8% | -64% (active) | -95.9% (active) | -4.44% (active) | 21.6% |
